Rows were chosen to be rich in hits. Some 22% of all compounds tested hit in one or more screens of this group.
Pf growth 96h: Primary qHTS for delayed death inhibitors of the malarial parasite plastid, 96 hour incubation | Potency, µM (doses to about 28.7 µM), for the others: top-dose activity change, negative = inhibition, hits mostly inhibitors | P. falciparum luciferase reporter growth, 96 h | 320,000 tested, 6.9% active | AID 504834, 2011; note: potency is the fitted concentration of half-maximal effect; % is set by controls: 0 for no effect and ±100 for the full control effect
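Two-generation exposure (96 h) targets delayed-death phenotype. Reporter parasites carrying integrated firefly luciferase, in red cells at 2% hematocrit and 0.05% parasitemia final, kept at 37 C, 5% CO2; luminescence loss indicates inhibition.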
LmPK inh: qHTS Assay for Inhibitors of Leishmania Mexicana Pyruvate Kinase (LmPK) | Potency, µM (doses to about 57.5 µM), for inactives: at the top dose activity change, negative = inhibition, actives largely listed as inhibitors | 290,000 tested, 0.37% active | purified LmPK, Kinase-Glo ATP luminescence, 1 h | AID 1721, 2009; note: potency is the fitted concentration of half-maximal effect; % is set by controls: 0 for no effect and ±100 for the full control effect
Target sequence (Q27686 whole entry, looked up): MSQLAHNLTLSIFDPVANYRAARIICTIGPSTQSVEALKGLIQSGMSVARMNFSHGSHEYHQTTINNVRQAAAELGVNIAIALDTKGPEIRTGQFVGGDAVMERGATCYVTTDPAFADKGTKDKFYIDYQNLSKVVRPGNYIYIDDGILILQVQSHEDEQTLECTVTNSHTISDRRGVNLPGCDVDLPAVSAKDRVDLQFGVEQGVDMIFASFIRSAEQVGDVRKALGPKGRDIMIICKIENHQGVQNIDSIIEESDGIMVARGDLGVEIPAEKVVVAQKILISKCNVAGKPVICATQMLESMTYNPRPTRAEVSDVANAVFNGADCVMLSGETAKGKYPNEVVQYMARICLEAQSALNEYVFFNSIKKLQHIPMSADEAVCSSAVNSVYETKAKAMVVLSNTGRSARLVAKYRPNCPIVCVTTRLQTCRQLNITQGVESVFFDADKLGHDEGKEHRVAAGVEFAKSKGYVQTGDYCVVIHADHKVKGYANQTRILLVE
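In 50 mM imidazole pH 7.2 with 7 mM MgCl2, LmPK (0.1 nM) turned over PEP (0.5 mM) and ADP (0.1 mM) for 1 h at room temperature. Luciferase read-out of ATP.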
Pf growth 48h: Primary qHTS for delayed death inhibitors of the malarial parasite plastid, 48 hour incubation; P. falciparum luciferase growth in erythrocytes, 48 h; Potency, µM (titrated, usually from 28.7 µM), for inactives: at the top dose activity change, negative = inhibition, hits mostly inhibitors; 310,000 tested, 5.9% active; note: potency is the fitted concentration of half-maximal effect; % is set by controls: 0 for no effect and ±100 for the full control effect
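Parasite viability was followed by luminescence of a genomically integrated firefly luciferase. Cultures held 0.1% parasitemia at 2% hematocrit (final), incubated under 5% CO2 at 37 C.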
Shiga toxin inh: A qHTS for Small Molecule Inhibitors of Shiga Toxin; 290,000 tested, 9.2% active; inhibition, % at 38.7 µM; Vero cells, Shiga toxin protein synthesis inhibition reporter; in the data active = inhibition mostly above about 28%, no sharp cut-off; inactive = mostly below about 43%; note: 0% is about no effect
Cycloheximide cs: Cycloheximide Counterscreen for Small Molecule Inhibitors of Shiga Toxin; cell reporter, cycloheximide protein synthesis inhibition counterscreen; max response, %; 300,000 tested, 12% active; in the data active = max response mostly above about 13%, no sharp cut-off; inactive = mostly below about 14%; note: read at 38.3 µM for the half of the compounds with a filed dose; 0% is about no effect
* = called active by the depositor; ? = inconclusive; nt = not tested or not shown; [ ] = dose if it differs, or a comment. Unless noted, calls come from the whole dose curve; as a rule, active = well fitted inhibition curve with a large enough effect; inconclusive = small, poorly fitted or top-dose-only effect, or another doubt; inactive = no such curve, though single readings can be large or run the other way.

SMILES | Pf growth 96h | LmPK inh | Pf growth 48h | Shiga toxin inh | Cycloheximide cs
CC[C@@H]1CC=C[C@H]2[C@H]1C(=O)N(Cc1ccccc1)[C@H]2c1ccc(OC)c(Cl)c1 | ? | 5% | ? | 1 | -2
CCOc1ccccc1OCCCC(=O)N(CC)CC(=O)Nc1c(F)cccc1F | 7% | nt | -28% | nt | nt
Cc1ccc(C(=O)N2CCN(c3ccc(N4CCOCC4)nn3)CC2)cc1 | 34% | nt | ? | nt | nt
O=C(CSCc1cccc(F)c1)NCc1ccccc1 | 2.1µM* | 2% | 302% | 173* | 48*
O=C(Nc1ccc(Cl)cc1)N1CC=CCC1 | 0% | -17% | 87% | 109* | 84*
C#CCOCCOCCOCCNc1nc(N2CCOCC2)nc(N2CCN(C(=O)CCCCCCCCCCNC(=O)[C@H](CO)n3cc(CCCCCN)nn3)CC2)n1 | 0.83µM* | nt | 0.33µM* | nt | nt
O=C(Nc1ccc(N2CCOCC2)cc1)c1ccc(Cl)c(S(=O)(=O)N2CCCCC2)c1 | ? | nt | 10µM* | nt | nt
CCOC(=O)c1c(C)nc(C)c2c(=O)oc3ccccc3c12 | 0% | -12% | 68% | 93* | 33*
CCOC(=O)N1CCN(C(=O)COc2ccc3ccccc3c2Br)CC1 | 13µM* | 0% | 7% | -5 | 0
COc1ccc(S(=O)(=O)N2CCC(C(=O)N[C@H](C(=O)NC3CCCC3)C(C)C)CC2)cc1 | -2% | -1% | 0% | -3 | -1
N#CC(C(=O)Nc1ccccc1)=C1Nc2ccccc2N1 | nt | 4% | 41% | 75* | 30
Cc1csc(=O)n1CC(=O)Nc1ccc(Cl)cc1F | -5% | nt | 11% | nt | nt
Cn1ncc([N+](=O)[O-])c1C(=O)Nc1ccc(-c2nc3ccccc3o2)cc1 | 4.7µM* | 2% | 6% | 41* | 24*
COC1CCCN(C(=O)c2ccc3oc(Cc4ccc(Cl)cc4)nc3c2)C1 (centres undefined) | ? | -4% | 8% | 25 | 0
CCN1/C(=C2\C(=O)N(C)C(=S)N2C)C=Cc2ccccc21 | 38% | ? | ? | 11 | -4
CN(C(=O)COC(=O)c1ccc(F)c(S(=O)(=O)N2CCOCC2)c1)C1CCS(=O)(=O)C1 (centres undefined) | 26% | nt | 34% | nt | nt
O=C(Nc1ccccc1)N1CCCC2CCCCC21 (centres undefined) | nt | -1% | 92% | 94* | 45*
COC(=O)C1=C(C)NC(=S)NC1c1ccc(OC(=O)c2ccco2)cc1 (centres undefined) | ? | -4% | 18% | -18 | -2
CCCn1c(CC)nc([N+](=O)[O-])c1S(=O)(=O)c1ccccc1 | ? | 4% | 10µM* | -17 | -4
O=C(Nc1ccc2nn(-c3ccccc3)nc2c1)c1cccnc1 | 10% | -2% | 10% | 43 | 22*
Cc1cc(-c2ccccc2)nc(N(C)NC(=O)C2CC2)c1S(C)(=O)=O | -2% | 2% | 12% | 13 | 16
CCOc1ccc(C(C(=O)NCC2CCCO2)N(C(=O)c2snc(C(N)=O)c2N)c2cccc(F)c2)cc1 (centres undefined) | 28% | -1% | 13µM* | -3 | -1
CC(C)(C)c1ccc(C(=O)O[C@H]2[C@H](Cc3ccccc3)NS(=O)(=O)[C@H]3C[C@@H]4C=C[C@]23O4)cc1 | 12µM* | nt | 13µM* | nt | nt
S=c1[nH]nc(-c2cccc(Cl)c2)n1/N=C/c1ccc(-c2ccccc2Br)o1 | ? | 6% | 10µM* | 31 | -2
COc1ccc(NC(=O)CSC(C)c2nc3ccccc3c(=O)[nH]2)cc1 (centres undefined) | 9% | 0% | 12% | -3 | 5
SMILES | Pf growth 96h | LmPK inh | Pf growth 48h | Shiga toxin inh | Cycloheximide cs
CO[C@H]1/C=C/O[C@@]2(C)Oc3c(C)c(O)c4c(O)c(c(C=NN5CCN(C)CC5)c(O)c4c3C2=O)NC(=O)/C(C)=C\C=C\[C@H](C)[C@H](O)[C@@H](C)[C@@H](O)[C@@H](C)[C@H](OC(C)=O)[C@@H]1C | ? | nt | 1.2µM* | nt | nt
C#CCOCCOCCOCCNc1nc(N2CCN(C(=O)CCCCCCCCCCNC(=O)Cn3cc(CCCCCN)nn3)CC2)nc(N2CCN(C(=O)CCCCCCCCCCNC(=O)[C@H](CO)n3cc(CCCCCN)nn3)CC2)n1 | 2.9µM* | nt | 1µM* | nt | nt
CCOc1ccc(CCNC(=O)CSc2cc(=O)n(C)c3cc(Cl)ccc23)cc1OCC | ? | 5% | 18% | -1 | -1
CC(C)(C)c1ccccc1OCCCCCNCCO | -29% | -2% | 4.1µM* | -4 | -1
Cc1ccc(C2C3=C(CC(C)(C)CC3=O)NC3=C2C(=O)c2ccccc23)cc1 (centres undefined) | 1.9µM* | 1% | 5.2µM* | -3 | -3
CCCN(C(=O)COC(=O)c1[nH]c(C)c(C(=O)OC)c1C)c1c(N)n(Cc2ccccc2)c(=O)[nH]c1=O | ? | nt | 15µM* | nt | nt
COc1ccccc1Oc1ccc(NC(=O)c2ccccc2)cc1 | 0% | 5% | 6% | 47 | 28*
C/C(=N\NC(=O)c1ccc2c(c1)OCO2)c1ccco1 | 218% | -4% | 93% | 15 | 16
COc1ccc(C2CC(c3cccs3)=NN2S(C)(=O)=O)cc1 (centres undefined) | 49% | 0% | 68% | 121* | 32*
O=C(N/N=C/c1ccc[nH]1)c1cccnc1 | 173% | -4% | 63% | -5 | -1
Cc1cccn2c(=O)nc(SCC(=O)NCc3ccc4c(c3)OCO4)nc12 | 2% | nt | -1% | nt | nt
O=C(c1ccc2nsnc2c1)N1CCN(c2ccc([N+](=O)[O-])cc2)CC1 | ? | 2% | -22% | -7 | 6
COc1cc(C(=O)NNC(=S)NCc2ccco2)cc(OC)c1OC | 92%[5.75 µM] | 0% | -14%[5.75 µM] | -2 | -1
O=C(CN1CCCCC1)NC(=O)NCc1ccccc1 | 0% | 0% | 14% | 55 | 11
CN1CCN(S(=O)(=O)c2ccc(Nc3ccc(F)cc3)c([N+](=O)[O-])c2)CC1 | -21% | nt | 7% | nt | nt
CSc1ccc(/C=C/C(=O)c2ccc(NC(=O)C(C)C)cc2)cc1 | -23% | 3% | -12% | 2 | 4
Cc1cccc(C(=O)Nc2cccc(C(=O)N/N=C/c3ccccn3)c2)c1 | 2% | -10% | ? | 19 | 13*
CCOC(=O)c1sc(=S)n(-c2ccc3c(c2)OCO3)c1N | -16% | 1% | -22% | 30 | 30*
O=C(NC1CCCCC1)C1CCCN(S(=O)(=O)c2ccc(F)cc2)C1 (centres undefined) | 24% | 3% | -16% | 7 | -3
CC(=O)N1N=C(c2ccccc2)CC1c1cccs1 (centres undefined) | 13% | 4% | 13% | -4 | 10
CCC(=O)NC(c1ccc(OC)c(OC)c1)c1cc(Cl)c2cccnc2c1O (centres undefined) | 54% | 7% | 1µM* | 2 | 7
Cc1cc(C)c(C(=O)CSc2nnc(C)c(=O)[nH]2)cc1C | -11% | 0% | 1% | 95* | 48*
Cc1noc(NS(=O)(=O)c2ccc(N/C=C/C(=O)c3cccnc3)cc2)c1C | -9% | -4% | 7% | 43* | 16*
Cc1cc(NC(=O)CS(=O)(=O)c2cn(Cc3ccccc3Cl)c3ccccc23)no1 | 0.59µM* | 2% | 0% | -11 | -2
Cn1c(-c2ccc3c(c2)OCO3)cnc1N | ? | -6% | -29% | -4 | 13*
O=C(CCCn1c(=O)[nH]c2ccccc2c1=O)Nc1ccc(F)cc1 | 44% | 3% | 16% | -17 | 5
CC(=O)N1CCN(c2cc3c(cc2F)c(=O)c(C(=O)O)cn3C2CC2)CC1 | -89%[5.75 µM] | 0% | ? | -4 | -2
COCC(=O)N(Cc1cc2ccc(C)c(C)c2n2nnnc12)C1CCCC1 | ? | -3% | 1% | 55 | -6
COc1ccc(-c2csc(NC(=O)CN3C(=O)C4CC=CCC4C3=O)n2)cc1 (centres undefined) | 53% | nt | -15% | nt | nt
O=C1/C(=C/c2cccc(O)c2)SC(=S)N1CC1CCCO1 (centres undefined) | -13% | 4% | ? | 72* | 32*
